# Experimental data from PubChem BioAssay AID1159580 (chemical genetic matrix, 2015).
# About 2,000 (36%) of roughly 5,500 compounds were called active. Roughly 18% stayed inconclusive and do not appear here. The list shows a part of the results. Values without a mark were called inactive. Cut-off read from the data, not from the text of the source: active = normalized growth mostly below about 0.91 (no sharp cut-off); inconclusive = no clear call, values can overlap the other calls; inactive = mostly above about 0.92.
# Assay: chemical genetic growth profiling, strain panel (AID 1159580);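 note: tested at 20 µM; growth read once vehicle control cultures reached saturation at 30 °C; 1 = growth at the plate median or of vehicle wells; lower values mean less growth of the strain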
# Conditions: S. cerevisiae deletion strains, growth OD
# [1] = locus YAR019C, strain CDC15, hits give low values
# [2] = locus YBL105C, strain PKC1, hits give low values
# [3] = locus YBR135W, strain CKS1, hits give low values
# [4] = locus YBR136W, strain MEC1, hits give low values
# [5] = locus YBR160W, strain CDC28, hits give low values
# [6] = locus YDL017W, strain CDC7, hits give low values
# [7] = locus YDL028C, strain MPS1, hits give low values
# [8] = locus YDL101C, strain DUN1, hits give low values
# [9] = locus YDL108W, strain KIN28, hits give low values
# [10] = locus YDL132W, strain cdc53, hits give low values
# [11] = locus YDL214C, strain PRR2, hits give low values
# [12] = locus YDR052C, strain DBF4, hits give low values
# [13] = locus YDR054C, strain cdc34, hits give low values
# [14] = locus YDR226W, strain ADK1, hits give low values
# [15] = locus YDR477W, strain SNF1, hits give low values
# [16] = locus YER123W, strain YCK3, hits give low values
# [17] = locus YER133W, strain GLC7, hits give low values
# [18] = locus YFL009W, strain cdc4, hits give low values
# [19] = locus YFL029C, strain CAK1, hits give low values
# [20] = locus YFR003C, strain YPI1, hits give low values
# [21] = locus YFR019W, strain FAB1, hits give low values
# [22] = locus YFR028C, strain CDC14, hits give low values
# [23] = locus YGR040W, strain KSS1, hits give low values
# [24] = locus YGR052W, strain FMP48, hits give low values
# [25] = locus YGR092W, strain DBF2, hits give low values
# [26] = locus YHR030C, strain SLT2, hits give low values
# [27] = locus YHR079C, strain IRE1, hits give low values
# [28] = locus YHR082C, strain KSP1, hits give low values
# [29] = locus YHR205W, strain SCH9, hits give low values
# [30] = locus YIL147C, strain SLN1, hits give low values
# [31] = locus YJL095W, strain BCK1, hits give low values
# [32] = locus YJL157C, strain FAR1, hits give low values
# [33] = locus YJR016C, strain ILV3, hits give low values
# [34] = locus YJR066W, strain TOR1 (second series), hits give low values
# [35] = locus YJR066W, strain TOR1, hits give low values
# [36] = locus YKL048C, strain ELM1, hits give low values
# [37] = locus YKL067W, strain YNK1, hits give low values
# [38] = locus YKL101W, strain HSL1, hits give low values
# [39] = locus YKL193C, strain SDS22, hits give low values
# [40] = locus YKL203C, strain TOR2, hits give low values
# [41] = locus YLR113W, strain HOG1, hits give low values
# [42] = locus YLR133W, strain CKI1, hits give low values
# [43] = locus YLR403W, strain SFP1, hits give low values
# [44] = locus YML070W, strain DAK1, hits give low values
# [45] = locus YMR001C, strain CDC5, hits give low values
# [46] = locus YMR205C, strain PFK2 (second series), hits give low values
# [47] = locus YMR277W, strain FCP1, hits give low values
# [48] = locus YNL006W, strain LST8, hits give low values
# [49] = locus YNL020C, strain ARK1, hits give low values
# [50] = locus YNL161W, strain CBK1, hits give low values
# [51] = locus YNL183C, strain NPR1, hits give low values
# [52] = locus YNL207W, strain RIO2, hits give low values
# [53] = locus YNL222W, strain SSU72, hits give low values
# [54] = locus YNL307C, strain MCK1 (second series), hits give low values
# [55] = locus YOL078W, strain AVO1, hits give low values
# [56] = locus YOL136C, strain PFK27, hits give low values
# [57] = locus YOR061W, strain CKA2, hits give low values
# [58] = locus YOR119C, strain RIO1, hits give low values
# [59] = locus YOR231W, strain MKK1, hits give low values
# [60] = locus YOR329C, strain SCD5, hits give low values
# [61] = locus YPL031C, strain PHO85, hits give low values
# [62] = locus YPL153C, strain RAD53, hits give low values
# [63] = locus YPL204W, strain HRR25, hits give low values
# [64] = locus YPL209C, strain IPL1, hits give low values
# [65] = locus YPL256C, strain CLN2, hits give low values
# [66] = locus YPR025C, strain CCL1, hits give low values
# [67] = locus YPR106W, strain ISR1, hits give low values
# [68] = locus YPR111W, strain DBF20, hits give low values
# [69] = strain NNK1, hits give low values
# [70] = strain TSCII, hits give low values
structure (smiles),measurement,setting,value
Cc1ccc(NS(=O)(=O)c2ccc(Cl)cc2)c(N=Cc2cc(Cl)cc(Cl)c2O)c1,normalized growth,[1],0.952
same,normalized growth,[2],0.965
same,normalized growth,[3],0.955
same,normalized growth,[4],0.961
same,normalized growth,[5],0.961
same,normalized growth,[6],0.958
same,normalized growth,[7],0.96
same,normalized growth,[8],0.968
same,normalized growth,[9],0.954
same,normalized growth,[10],0.962
same,normalized growth,[11],0.277 (active)
same,normalized growth,[12],0.961
same,normalized growth,[13],0.929
same,normalized growth,[14],0.958
same,normalized growth,[15],0.252 (active)
same,normalized growth,[16],0.169 (active)
same,normalized growth,[17],0.269 (active)
same,normalized growth,[18],0.945
same,normalized growth,[19],0.95
same,normalized growth,[20],0.948
same,normalized growth,[21],0.342 (active)
same,normalized growth,[22],0.965
same,normalized growth,[23],0.323 (active)
same,normalized growth,[24],0.219 (active)
same,normalized growth,[25],0.137 (active)
same,normalized growth,[26],0.118 (active)
same,normalized growth,[27],0.151 (active)
same,normalized growth,[28],0.147 (active)
same,normalized growth,[29],0.154 (active)
same,normalized growth,[30],0.949
same,normalized growth,[31],0.15 (active)
same,normalized growth,[32],0.162 (active)
same,normalized growth,[33],0.967
same,normalized growth,[34],0.363 (active)
same,normalized growth,[35],0.144 (active)
same,normalized growth,[36],0.336 (active)
same,normalized growth,[37],0.257 (active)
same,normalized growth,[38],0.291 (active)
same,normalized growth,[39],0.968
same,normalized growth,[40],0.273 (active)
same,normalized growth,[41],0.3 (active)
same,normalized growth,[42],0.198 (active)
same,normalized growth,[43],0.118 (active)
same,normalized growth,[44],0.203 (active)
same,normalized growth,[45],0.971
same,normalized growth,[46],0.289 (active)
same,normalized growth,[47],0.936
same,normalized growth,[48],0.946
same,normalized growth,[49],0.17 (active)
same,normalized growth,[50],0.951
same,normalized growth,[51],0.208 (active)
same,normalized growth,[52],0.949
same,normalized growth,[53],0.963
same,normalized growth,[54],0.145 (active)
same,normalized growth,[55],0.962
same,normalized growth,[56],0.193 (active)
same,normalized growth,[57],0.196 (active)
same,normalized growth,[58],0.303 (active)
same,normalized growth,[59],0.203 (active)
same,normalized growth,[60],0.96
same,normalized growth,[61],0.231 (active)
same,normalized growth,[62],0.234 (active)
same,normalized growth,[63],0.211 (active)
same,normalized growth,[64],0.958
same,normalized growth,[65],0.255 (active)
same,normalized growth,[66],0.959
same,normalized growth,[67],0.959
same,normalized growth,[68],0.943
same,normalized growth,[69],0.776 (active)
same,normalized growth,[70],0.959
Cc1ccc(NC(=O)c2ccccc2N=Cc2cc(Cl)cc(Cl)c2O)c(N=Cc2cc(Cl)cc(Cl)c2O)c1,normalized growth,[1],0.926
same,normalized growth,[2],0.926
same,normalized growth,[3],0.921
same,normalized growth,[4],0.927
same,normalized growth,[5],0.934
same,normalized growth,[6],0.927
same,normalized growth,[7],0.927
same,normalized growth,[8],0.962
same,normalized growth,[9],0.925
same,normalized growth,[10],0.937
same,normalized growth,[11],0.459 (active)
same,normalized growth,[12],0.93
same,normalized growth,[13],0.911
same,normalized growth,[14],0.925
same,normalized growth,[15],0.284 (active)
same,normalized growth,[16],0.252 (active)
same,normalized growth,[17],0.365 (active)
same,normalized growth,[18],0.93
same,normalized growth,[19],0.909
same,normalized growth,[20],0.913
same,normalized growth,[21],0.598 (active)
same,normalized growth,[22],0.933
same,normalized growth,[23],0.377 (active)
same,normalized growth,[24],0.363 (active)
same,normalized growth,[25],0.123 (active)
same,normalized growth,[26],0.213 (active)
same,normalized growth,[27],0.201 (active)
same,normalized growth,[28],0.293 (active)
same,normalized growth,[29],0.166 (active)
same,normalized growth,[30],0.914
same,normalized growth,[31],0.218 (active)
same,normalized growth,"locus YJL128C, strain PBS2, hits give low values",0.885
same,normalized growth,[32],0.272 (active)
same,normalized growth,[33],0.934
same,normalized growth,[34],0.51 (active)
same,normalized growth,[35],0.237 (active)
same,normalized growth,[36],0.422 (active)
same,normalized growth,[37],0.359 (active)
same,normalized growth,[38],0.387 (active)
same,normalized growth,[39],0.924
same,normalized growth,[40],0.37 (active)
same,normalized growth,[41],0.247 (active)
same,normalized growth,[42],0.28 (active)
same,normalized growth,[43],0.131 (active)
same,normalized growth,[44],0.32 (active)
same,normalized growth,[45],0.925
same,normalized growth,[46],0.348 (active)
same,normalized growth,[47],0.935
same,normalized growth,[48],0.931
same,normalized growth,[49],0.198 (active)
same,normalized growth,[50],0.906
same,normalized growth,[51],0.254 (active)
same,normalized growth,[52],0.922
same,normalized growth,[53],0.929
same,normalized growth,[54],0.188 (active)
same,normalized growth,[55],0.928
same,normalized growth,[56],0.25 (active)
same,normalized growth,[57],0.197 (active)
same,normalized growth,[58],0.39 (active)
same,normalized growth,[59],0.255 (active)
same,normalized growth,[60],0.913
same,normalized growth,[61],0.291 (active)
same,normalized growth,[62],0.324 (active)
same,normalized growth,[63],0.313 (active)
same,normalized growth,[64],0.929
same,normalized growth,[65],0.294 (active)
same,normalized growth,[66],0.928
same,normalized growth,[67],0.936
same,normalized growth,[68],0.916
same,normalized growth,[69],0.91
same,normalized growth,[70],0.922
